Screening results from PubChem.
An excerpt weighted towards active compounds, which were near 0.95% of everything screened.
A488 autofl: qHTS Assay for Spectroscopic Profiling in A488 Spectral Region; compound autofluorescence, A488 spectral region, dye equivalency; Compound Type: qHTS ECL - MLSMR; max dye equivalency, M; hit rate 0.1% among 59,000; AID 591, 2007
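Compounds pin-transferred into 100 mM Tris buffer, pH 8.0, incubated 15 min at room temperature, then imaged with 480 nm excitation/540 nm emission filters. Fluorescence converted to Alexa 488 dye-equivalent concentration via an on-plate six-point A488 standard curve.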
Resorufin autofl: qHTS Assay for Spectroscopic Profiling in Resorufin Spectral Region | Compound fluorescence, resorufin region 547/598 nm, buffer; active compounds read high | max dye-equivalent concentration, M | hit rate 0.04% among 59,000 | AID 588, 2007
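Intrinsic fluorescence profiled in the resorufin window (ex 547 nm, em 598 nm) after 15 min at room temperature in pH 8.0 Tris buffer (100 mM); responses normalized against a six-point resorufin standard series as dye-equivalent concentration.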
A647 fluor: qHTS Assay for Spectroscopic Profiling in A647 Spectral Region; Compound fluorescence, A647 channel (570/671 nm), Tris buffer; max dye-equivalent concentration, M; 59,000 tested, under 10 active;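 further: values scaled relative to a standard on each plate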
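Spectral profiling of library compounds in pH 8.0 Tris: 15 min room-temperature incubation, single ex/em pair (570/671 nm), response normalized to Alexa 647 equivalents.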
Rhodamine fluor: qHTS Assay for Spectroscopic Profiling in Rhodamine Spectral Region | Rhodamine-region fluorescence, 547/598 nm, Tris buffer; active compounds read high | max dye-equivalent concentration, M | hit rate 0.05% among 59,000 | AID 594, 2007; in the data active means max dye-equivalent concentration above about 11 nM; inconclusive means between about 1.1 nM and that limit
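A six-point rhodamine series on each plate calibrates the signal. Compounds sit in 100 mM Tris (pH 8.0) for 15 min at ambient temperature before imaging through 547 nm/598 nm filters.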
Texas Red fluor: qHTS Assay for Spectroscopic Profiling in Texas Red Spectral Region | Compound fluorescence, Texas Red channel, 547/618 nm; active compounds read high | max dye-equivalent concentration, M | hit rate 0.06% among 59,000; in the data active means max dye-equivalent concentration above about 10 nM; inconclusive means between about 1.1 nM and that limit
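qHTS profiling of intrinsic compound fluorescence; 100 mM Tris pH 8.0; 15 min RT; ex 547 / em 618 nm; response expressed as Texas Red dye-equivalent concentration from six-point plate standard.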
Fluorescein fluor: qHTS Assay for Spectroscopic Profiling in Fluorescein Spectral Region. Compound autofluorescence, 480/540 nm, fluorescein-equivalent; active compounds read high. max fluorescein-equivalent concentration, M. hit rate 0.91% among 59,000; in the data active means max fluorescein-equivalent concentration above about 10 nM; inconclusive means between about 1.1 nM and that limit
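Autofluorescence profiling; 100 mM Tris, pH 8.0; incubation 15 min at RT; ex/em 480/540 nm; result as fluorescein-equivalent concentration.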
The depositor's hits bear a star; i = inactive; ? = inconclusive. Unless noted, how the calls were made is not given here.

SMILES | A488 autofl | Resorufin autofl | A647 fluor | Rhodamine fluor | Texas Red fluor | Fluorescein fluor
Cn1c(CN2CCOCC2)c(C#N)c2ccccc21 | i | i | 1e-09 | i | i | ?
Cc1cc(C)c(S(=O)(=O)N(CC(=O)O)C2CCCCC2)c(C)c1 | i | i | 3.5e-08 | i | i | 2.6e-08M*
COc1ccc2nc(NCN3C(=O)c4ccccc4C3=O)sc2c1 | i | i | 1e-09 | i | i | i
O=S(=O)(NC1CCCCCC1)c1cccc2cccnc12 | i | i | 4.9e-09 | i | i | i
COc1cccc(-c2cn3nc(C)c(C)nc3n2)c1 | i | i | 1.4e-09 | i | i | i
C=CCn1c(/N=C/c2ccc(N(C)C)cc2)nc2ccccc21 | i | i | 1e-09 | i | i | 2.1e-08M*
CC1(C)[C@@H](O)CC[C@@]2(C)[C@H]1CC[C@]1(C)[C@H]2C(=O)C=C2[C@@H]3C[C@@](C)(C(=O)O)CC[C@]3(C)CC[C@@]21C | i | i | 3e-08 | i | i | ?
CN(C)CCCNc1cc(O)c2c(c1O)C(=O)c1ccccc1C2=O | i | 1.3e-08M* | 5e-09 | 1.8e-08M* | 4.6e-08M* | ?
CCOn1c(=O)c(-c2ccc(OC)cc2)[n+]([O-])c2ccccc21 | i | i | 1e-09 | i | i | i
COc1ccc2nc(N3CCCCC3)c(C#N)cc2c1 | i | i | 3.4e-09 | i | ? | 1.5e-08M*
CC1(C)Cc2c(C#N)c(N)sc(=S)c2CS1 | i | i | 1e-09 | i | i | 1.1e-08M*
C[C@](O)(c1ccccc1)c1nccc2ccccc12 | i | i | 2.7e-08 | i | i | ?
OC[C@@H]1O[C@@H](n2cnc3c(NC4CCCCC4)ncnc32)[C@@H](O)[C@H]1O | i | i | 1.3e-08 | i | ? | i
CN[C@H]1[C@H](O)[C@@H](O[C@@H]2[C@H](O)[C@@H](O[C@H]3OC(CN)=CC[C@H]3N)[C@@H](N)C[C@H]2N)OC[C@@]1(C)O | i | i | 1e-09 | i | i | ?
COC(=O)c1ccc(C2/C(=C(/O)c3ccc(OC)cc3)C(=O)C(=O)N2c2cc(C)on2)cc1 (stereo unspecified) | i | i | 2.7e-09 | i | i | 1e-08M*
CC(C)c1ccc2c(c1)CC[C@@H]1[C@@](C)(CN)CCC[C@@]21C | i | i | 1e-09 | i | i | 1.2e-08M*
CCOC(=O)C1CCCN(c2nc3ccccc3nc2C(C#N)C(=O)NCc2ccccc2)C1 (stereo unspecified) | 5e-08M* | i | 1e-09 | i | i | 8.6e-07M*
Cc1cc(=O)[nH]c2cc3oc4ccccc4c3cc12 | i | i | 1e-09 | i | i | i
CC(C)(N)CO[C@H]1C[C@H]2CC[C@@]1(C)C2(C)C | i | i | 2.3e-08 | i | i | ?
Cc1cccc(-n2c(O)c(C=Nc3ccc4c(c3)OCO4)c3ccccc3c2=O)n1 | ? | i | 3e-08 | i | i | 5.8e-08M*
CC(C)n1c(=NC(=O)c2ccco2)c(C#N)cc2c(=O)n3ccccc3cc21 | i | i | 1e-09 | i | ? | 1.1e-08M*
C=CCn1c(=O)/c(=C/c2ccc(Cl)cc2)s/c1=C(/C#N)c1nnc2n1CCCCC2 | i | i | 2.3e-09 | i | i | i
CC(=O)c1c(C)nc2cc(Cl)ccc2c1N | i | i | 1e-09 | i | i | i
CN1/C(=C\C(=O)COC(=O)Cn2nnc(-c3ccccc3)n2)C(C)(C)c2ccccc21 | i | ? | 9.5e-09 | ? | 2.2e-08M* | ?
CCOC(=O)c1ccc(N2C(=O)C3C(C2=O)C(C(=O)c2ccc(Cl)cc2)N2CCCC32)cc1 (stereo unspecified) | ? | i | 5.7e-09 | i | i | 5.6e-08M*
SMILES | A488 autofl | Resorufin autofl | A647 fluor | Rhodamine fluor | Texas Red fluor | Fluorescein fluor
CC(=O)Nc1cc(CN2CCCCC2)c(O)c2ncccc12 | i | i | 1.6e-08 | i | i | ?
Cn1c(=O)c(NCCO)c2c3c(cccc31)C(=O)c1ccccc1-2 | 1.3e-06M* | 5.2e-08M* | 3.4e-09 | 8.5e-08M* | ? | 2.5e-05M*
CN1CCCN(C)C1c1cc([N+](=O)[O-])ccc1O | i | i | 1e-09 | i | i | i
CC(=O)OCC(=O)NCc1ccc2c(c1)OCO2 | i | i | 4e-08 | i | i | ?
CCOC(=O)c1c(C)oc2c1c(/C=N/c1ccccn1)c(O)c1ccccc12 | i | i | 1e-09 | i | i | 2.2e-08M*
COC(=O)N1CCC2(CCN(C(=O)Nc3ccc(OC)cc3)CC2)CC1 | i | i | 2.1e-08 | i | i | 1.5e-08M*
Nc1nc(N)nc(CCCCc2nc(N)nc(N)n2)n1 | i | i | 1e-09 | i | ? | i
CC(=O)CSCc1ccccn1 | i | i | 5.3e-08 | i | i | ?
c1ccc(CCNc2ncnc3c2nnn3Cc2ccccc2)cc1 | i | i | 2.6e-09 | i | i | 1.2e-08M*
COc1cccc(Cn2c(=O)c(-c3ccc(Cl)cc3)nc3cnc(N(C)C)nc32)c1 | i | i | 4.9e-09 | i | ? | i
Cn1cnnc1Sc1nc2ccccc2nc1NS(=O)(=O)c1ccccc1 | i | i | 7e-09 | i | i | ?
COc1ccccc1NC(=O)c1sc2nc(-c3ccco3)ccc2c1N | i | i | 1e-09 | i | i | i
N#CC(C(=O)NCCc1ccccc1)c1nc2ccccc2nc1N1CCOCC1 (stereo unspecified) | i | i | 4.6e-08 | i | i | ?
S=C(S)NCCCn1ccnc1 | i | i | 2.1e-08 | i | i | i
COc1ccccc1CNc1nc(-c2ccoc2)nc2ccccc12 | i | i | 2.2e-09 | i | i | i
